In PubChem BioAssay:
Activity calls are given as the source filed them.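 How the source made its calls, unless noted: active means fluorescence slope after compound addition differing from the mean of all screened samples at 99.7% confidence, in either direction; inactive means the rest.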

Key:
[1] = inhibitors of TNFa-induced NFkB p65 translocation, primary screen, imaging, HUVEC, MLSMR starter and 10KST1 sets (AID 438;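 active means inhibition above 20% together with a positive visual image hit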;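 further: compound added about 3h40 before a 20 min TNFalpha stimulation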;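 on inhibition: signal is the nuclear over cytoplasmic p65 intensity ratio per well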); settings: HUVEC TNFa-induced p65 nuclear translocation; cell count: measured here: nuclei count (cytotoxicity indicator), at 2.08 µM; inhibition: at 2 µM, stronger effect = higher value, 0% TNFa-plus-vehicle, 100% no-TNFa wells
[2] = inhibitors of mutant huntingtin aggregation, primary screen, imaging, exon1htt(103Q)mCFP cells, high-content imaging (AID 483;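 active means visual image review flags a hit and inhibition of aggregation exceeds 20%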;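 further: compound exposure lasted 3 days before fixation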;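 on nuclei count: percent of the per-plate median nuclei count of sample wells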); settings: exon1htt(103Q)mCFP cell line, aggregate imaging, at 2 µM; inhibition of aggregation: stronger effect = higher value; nuclei count: measured here: cell count, toxicity
[3] = inhibitors of E-selectin induction by TNFa, primary screen, imaging, HUVEC, immunofluorescence, MLSMR starter and 10KST1 sets (AID 487;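 active means visually confirmed hit in the image check and inhibition above 20%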;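 on inhibition: signal is fraction of cell area covered by stained E-selectin grains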;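 on nuclei count: 100% = median nuclei count of all wells on the same plate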); settings: HUVEC TNFalpha-induced E-selectin immunofluorescence imaging, at 2 µM; inhibition: stronger effect = higher value; nuclei count: measured here: cell number, toxicity
[4] = biological target: Voltage-gated potassium channel subunit beta-2 (Rattus norvegicus) (UniProt P62483); assay: KvBeta enzyme negative modulators, primary screen, biochemical, NADPH fluorescence (AID 622;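 active means fluorescence slope higher than the sample average by over 3 SD, cut at about -0.22 in these data, passing the limit was not always enough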;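 further: slope of raw intensity against log time taken from 70 to 1610 s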); settings: recombinant KvBeta, 4-cyanobenzaldehyde reduction, at 10 µM, stronger effect = higher value
Sequence of Voltage-gated potassium channel subunit beta-2 (Rattus norvegicus) (P62483 whole entry, looked up): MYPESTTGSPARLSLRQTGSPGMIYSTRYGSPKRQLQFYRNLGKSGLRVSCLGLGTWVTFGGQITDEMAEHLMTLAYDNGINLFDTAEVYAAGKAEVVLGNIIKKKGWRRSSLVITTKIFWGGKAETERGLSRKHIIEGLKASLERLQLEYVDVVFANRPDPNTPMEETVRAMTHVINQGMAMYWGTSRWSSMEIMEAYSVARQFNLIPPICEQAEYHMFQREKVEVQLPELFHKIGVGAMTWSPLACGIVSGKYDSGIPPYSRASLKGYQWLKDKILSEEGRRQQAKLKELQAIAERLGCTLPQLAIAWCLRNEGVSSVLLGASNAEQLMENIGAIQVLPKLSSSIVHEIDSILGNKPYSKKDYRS

[5] = biological target: Voltage-gated potassium channel subunit beta-2 (Rattus norvegicus) (UniProt P62483); assay: KvBeta positive modulators, primary screen, biochemical, NADPH fluorescence (AID 623;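 active means NADPH fluorescence slope more negative than the mean of all samples by about 3 SD, 99.7% confidence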;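 further: fluorescence intensity change per second fitted from 20 to 320 s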); settings: Recombinant KvBeta, NADPH fluorescence decrease slope, 10 min; at 10 µM; stronger effect = lower value
[6] = biological target: Alpha-2C adrenergic receptor (Homo sapiens) (UniProt P18825); assay: modulators of alpha2C/GIRK thallium flux, primary screen, cell-based, HEK293 alpha2C/GIRK1/2 (AID 624); settings: thallium flux BTC fluorescence, at 10 µM, actives lie on both sides;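 further: slope of fluorescence ratio to pre-addition baseline per second over 15 to 24 s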
Sequence of Alpha-2C adrenergic receptor (Homo sapiens) (P18825 whole entry, looked up): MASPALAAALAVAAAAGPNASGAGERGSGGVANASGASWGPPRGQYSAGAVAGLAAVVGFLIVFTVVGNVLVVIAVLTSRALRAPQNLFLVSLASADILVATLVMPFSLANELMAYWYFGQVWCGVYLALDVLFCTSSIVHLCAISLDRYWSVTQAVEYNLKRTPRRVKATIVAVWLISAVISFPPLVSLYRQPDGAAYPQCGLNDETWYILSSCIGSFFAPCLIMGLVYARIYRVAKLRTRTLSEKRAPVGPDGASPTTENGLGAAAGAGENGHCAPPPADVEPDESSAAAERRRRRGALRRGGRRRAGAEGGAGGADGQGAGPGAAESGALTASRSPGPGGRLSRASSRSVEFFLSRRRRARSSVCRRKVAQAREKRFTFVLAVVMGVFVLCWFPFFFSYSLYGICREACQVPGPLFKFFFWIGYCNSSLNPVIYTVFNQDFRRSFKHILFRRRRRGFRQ

[7] = inhibitors of Sendai virus-induced IRF3 signaling, primary screen, TLR/RLR signaling modifier project, cell-based, Sendai virus stimulus, luciferase, 10K MLSCN set (AID 602276;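 active means inhibition at or above 50% at 10 µM; inactive means inhibition below 50%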;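 further: firefly luciferase from ISG56 promoter only with Renilla not read in this screen; 0% = Sendai virus plus DMSO and 100% = medium plus DMSO without virus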); settings: HEK293 RL24 IRF3 luciferase reporter, at 10 µM, stronger effect = higher value
[8] = inhibitors of poly I:C-induced TLR3 signaling, primary screen, cell-based, poly I:C stimulus, luciferase, 10K MLSCN set (AID 602277;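 active means inhibition of the reporter signal at or above 50%; inactive means inhibition below 50%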); settings: HEK293-TLR3 RL24 IRF3 luciferase reporter, at 10 µM, stronger effect = higher value

Compound	cell count [1]	inhibition [1]	inhibition of aggregation [2]	nuclei count [2] [%]	inhibition [3]	nuclei count [3] [%]	fluorescence slope [4]	NADPH fluorescence slope [5]	slope [6]	inhibition [7]	inhibition [8]
COc1ccc(C(=O)COC(=O)CCn2nnc(-c3cccs3)n2)cc1	237	2.2% (inactive)	20% (inactive)	78.6	56.4% (inactive)	73.7	-0.426 (inactive)	1.6e-05 (inactive)	0.00571 (inactive)	-6.55% (inactive)	-7.1% (inactive)
Cc1oc(-c2ccccc2F)nc1CS(=O)(=O)CC(=O)N1CCCCCC1	712	-1.1% (inactive)	-22.4% (inactive)	116	-40.3% (inactive)	117	-0.57 (inactive)	-9.9e-06 (inactive)	0.00627 (inactive)	-6.49% (inactive)	1.53% (inactive)
Cc1ccc2nc(-c3ccc(S(=O)(=O)N4CCOCC4)cc3)cn2c1	591	-9.3% (inactive)	-9.3% (inactive)	96.7	7.4% (inactive)	89.1	-0.0874 (active)	1e-05 (inactive)	0.00713 (inactive)	5.63% (inactive)	-13.9% (inactive)
O=C(CSc1nnc(-c2cccs2)o1)NCC1CN(Cc2ccccc2)CCO1 (centres undefined)	669	7.8% (inactive)	4.9% (inactive)	92.2	-87.4% (inactive)	140	-0.607 (inactive)	-6.7e-06 (inactive)	0.00563 (inactive)	-0.491% (inactive)	-12.1% (inactive)
O=C(Nc1ccc(F)cc1)N(Cc1ccco1)Cc1cc2cc3c(cc2[nH]c1=O)OCO3	473	4.5% (inactive)	6.1% (inactive)	96.6	15.9% (inactive)	102	-0.418 (inactive)	-2e-05 (inactive)	0.0056 (inactive)	-8.59% (inactive)	-15.6% (inactive)
CCn1cc(C(=O)NCCCOC)c(=O)c2cc(S(=O)(=O)N(C)C)ccc21	693	-5% (inactive)	6% (inactive)	82.6	-42.6% (inactive)	112	-0.418 (inactive)	3.3e-05 (inactive)	0.00533 (inactive)	4.09% (inactive)	31.3% (inactive)
CCN1CCN(C(=O)c2cn(CC)c3ccc(S(=O)(=O)N(C)C)cc3c2=O)CC1	639	1.3% (inactive)	12.4% (inactive)	100	-30% (inactive)	107	-0.59 (inactive)	-3.2e-05 (inactive)	0.00681 (inactive)	7.55% (inactive)	20.6% (inactive)
CCOc1ccc2[nH]c(O)c(NC(C)=O)c2c1	645	-20.5% (inactive)	5.7% (inactive)	104	43.8% (inactive)	101	-0.361 (inactive)	-5.8e-05 (inactive)	0.00431 (inactive)	10.2% (inactive)	16.9% (inactive)
CC(=O)Nc1cccc(NC(=O)C2CCCN2C(=O)Nc2ccc(C)cc2)c1 (centres undefined)	789	-3.2% (inactive)	0.5% (inactive)	89.4	-3.5% (inactive)	111	-0.507 (inactive)	-4.3e-06 (inactive)	0.0061 (inactive)	-9.54% (inactive)	20.3% (inactive)
